Outcome and AC50 data for six compounds are collected here from PubChem BioAssay (EPA / NIEHS).

Several values for one entry are separate records, joined by “and”; a condition that tells them apart may be missing. Identical values can stand only once. Records with an inconclusive call do not appear. Some structures have more than one record in an assay (separate samples or runs), and their calls can disagree. Activity calls are given as the source filed them. Rule for the calls, unless noted: active = hit-call score of the fitted dose curve at least 0.9, where 1 is the maximum; inactive = score below 0.9.

The nature of experiment [1]: ATG_PBREM_CIS: Attagene CIS-FACTORIAL HepG2 Assay for human Phenobarbital-responsive Enhancer Module (PBREM) (AID 2282955). Particulars: HepG2 PBREM cis-reporter, Attagene multiplexed transcription; actives raise or lower the signal. In a few lines:
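Endogenous transcription factors in human liver HepG2 cells drive a PBREM cis-element reporter, whose transcript level after 24 h treatment is quantified by RT-PCR with capillary electrophoresis; activity fitted in both directions against DMSO.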

The target in experiment [2] is Paired box protein Pax-6 (Homo sapiens) (UniProt P26367). Put plainly: ATG_Pax6_CIS: Attagene CIS-FACTORIAL HepG2 Assay for human Paired Box 6 (PAX6) (AID 2282956). The conditions noted are these: HepG2 CIS-FACTORIAL PAX6 reporter transcription, RNA readout; actives raise or lower the signal. In a few lines:
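Transient MRTU transfection of HepG2 → compound exposure 24 h → TriZol RNA, oligo(dT) RT → PCR, 6-FAM primer extension, HpaI cut → capillary electrophoresis; activity fitted both directions against DMSO.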

Experiment [3] is described as follows: ATG_PXRE_CIS: Attagene CIS-FACTORIAL HepG2 Assay for human Pregnane X Receptor Element (PXRE) (AID 2282957). Particulars: HepG2 Attagene CIS-FACTORIAL PXRE reporter, mRNA; actives raise or lower the signal. In a few lines:
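Cells: HepG2, transiently transfected reporter units under cis promoter control. Exposure: 24 h. Detection: reporter mRNA via RT-PCR/CE fluorescence; bidirectional fitting, DMSO-referenced.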

The nature of experiment [4]: ATG_PPRE_CIS: Attagene CIS-FACTORIAL HepG2 Assay for human Peroxisome Proliferator-activated Response Element (PPRE) (AID 2282958). Particulars: HepG2 PPRE cis-element reporter, Attagene transcription factor profiling; actives raise or lower the signal. In a few lines: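 HepG2, transient MRTU transfection (cis promoter elements, endogenous TFs). 24 h dosing. RNA → oligo(dT) RT → PCR → 6-FAM primer extension → HpaI digest → CE. Bidirectional fit vs DMSO.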

Experiment [5] can be described thus: ATG_RORE_CIS: Attagene CIS-FACTORIAL HepG2 Assay for human RAR-related Orphan Receptor Element (RORE) (AID 2282959). The conditions noted are these: HepG2 Attagene cis-factorial RORE reporter, mRNA; actives raise or lower the signal. In a few lines:
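Transient MRTU transfection of human HepG2 liver cells (FuGene 6); 24 h compound exposure; TriZol RNA, oligo(dT) RT, PCR, FAM labeling, HpaI cut, CE fragment analysis. DMSO = negative control/baseline.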

Experiment [6] is described as follows: ATG_Sox_CIS: Attagene CIS-FACTORIAL HepG2 Assay for human SRY-box transcription factor (SOX) (AID 2282960). Particulars: HepG2 Attagene cis-factorial SOX reporter, mRNA; actives raise or lower the signal. In a few lines: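 Endogenous factor activity in human liver HepG2 cells carrying transfected cis-regulated reporter units. RNA taken 24 h post-dose, reverse-transcribed, PCR-amplified and sized by capillary electrophoresis. Gain or loss of signal fitted relative to DMSO.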

The target of experiment [7] is Transcription factor Sp1 (Homo sapiens) (UniProt P08047). Put plainly: ATG_Sp1_CIS: Attagene CIS-FACTORIAL HepG2 Assay for human Specificity Protein 1 (Sp1) (AID 2282961). The conditions noted are these: HepG2 Sp1 cis-reporter transcription, actives raise or lower the signal. In a few lines:
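Transient MRTU-transfected HepG2, 24 h compound exposure. Total RNA → oligo(dT) RT → PCR of reporter → 6-FAM primer extension → HpaI digest → CE. Endpoint fitted both directions vs DMSO.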

Experiment [8] has as its target Signal transducer and activator of transcription 3 (Homo sapiens) (UniProt P40763). Put plainly: ATG_STAT3_CIS: Attagene CIS-FACTORIAL HepG2 Assay for human Signal Transducer and Activator of Transcription 3 (STAT3) (AID 2282963). The conditions noted are these: HepG2, Attagene cis-factorial STAT3 reporter transcription; actives raise or lower the signal. In a few lines:
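Transcript-level reporter assay. HepG2 transient MRTU transfection, 24 h exposure, fluorescence detection after RT-PCR and CE; DMSO baseline.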

Experiment [9] is described as follows: ATG_TA_CIS: Attagene CIS-FACTORIAL HepG2 Assay for human TA Basal Promoter (AID 2282964). The conditions noted are these: HepG2 Attagene CIS-factorial TA basal promoter reporter; actives raise or lower the signal. In outline: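 Background internal-marker endpoint from a 52-component HepG2 cis-reporter panel. Cells treated 24 h; reporter transcripts quantified via RT-PCR and CE fluorescence against DMSO baseline.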

Experiment [10] can be described thus: ATG_TCF_b_cat_CIS: Attagene CIS-FACTORIAL HepG2 Assay for human T-Cell-Factor with beta-catenin (TCF/b-cat) (AID 2282965). Particulars: HepG2 TCF/beta-catenin cis-reporter transcription, actives raise or lower the signal. In a few lines: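 HepG2 cells transiently transfected with multiple cis-promoter-regulated reporter transcription units, so endogenous transcription factor activity is measured. Reporter mRNA read 24 hours after dosing by RT-PCR, fluorescent labelling and capillary electrophoresis; bidirectional fitting against DMSO.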

Experiment [11] is described as follows: ATG_TAL_CIS: Attagene CIS-FACTORIAL HepG2 Assay for human TAL Basal Promoter (AID 2282966).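 Note: background control endpoint measuring basal TAL promoter reporter mRNA not a specific factor.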 Particulars: HepG2 Attagene cis-factorial TAL promoter reporter; actives raise or lower the signal. In a few lines:
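RT-PCR plus capillary electrophoresis quantifies reporter mRNA induction in transiently transfected HepG2 cells after 24 h chemical treatment. DMSO serves as negative control and baseline for bidirectional fitting.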

Experiment [12] in a line: ATG_TGFb_CIS: Attagene CIS-FACTORIAL HepG2 Assay for human Transforming Growth Factor (TGF) (AID 2282967). Particulars: HepG2 Attagene CIS TGFb reporter, mRNA transcription; actives raise or lower the signal. In a few lines: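 Liver HepG2 line, cis-factorial reporter panel, 24 h dosing. Quantitation: RT-PCR products labeled with 6-FAM, cut with HpaI, resolved by capillary electrophoresis; DMSO-referenced bidirectional analysis.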

The nature of experiment [13]: ATG_VDRE_CIS: Attagene CIS-FACTORIAL HepG2 Assay for human Vitamin D Receptor Element (VDRE) (AID 2282968). Particulars: HepG2 VDRE cis-reporter transcription, actives raise or lower the signal. In outline: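 RT-PCR/CE readout of reporter mRNA; HepG2, transient transfection, 24 h dosing; DMSO baseline; bidirectional analysis.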
Experiment [14] deals with Estrogen receptor (Homo sapiens) (UniProt P03372). Put plainly: ATG_ERa_TRANS: Attagene TRANS-FACTORIAL HepG2 Assay for human Estrogen Receptor alpha (ERa) (AID 2282970; active = hit-call score of the fitted dose curve at least 0.9, where 1 is the maximum). The conditions noted are these: HepG2 Attagene TRANS ERa GAL4 reporter, mRNA. In a few lines:
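Cells: HepG2, transiently transfected. Construct: GAL4-UAS reporter units regulated by exogenous NR-Gal4 chimeras. Time: 24 h. Detection: reporter mRNA by RT-PCR, capillary electrophoresis, fluorescence. Baseline: DMSO, upward fitting.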

The target in experiment [15] is Steroid hormone receptor ERR1 (Homo sapiens) (UniProt P11474). Put plainly: ATG_ERRa_TRANS: Attagene TRANS-FACTORIAL HepG2 Assay for human Estrogen-Related Receptor alpha (ERRa) (AID 2282971; active = hit-call score of the fitted dose curve at least 0.9, where 1 is the maximum). Particulars: HepG2 Attagene TRANS reporter, ERRa transactivation. In a few lines:
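Reporter transcripts from ERRa-Gal4 chimera activity measured in transiently transfected human HepG2 cells 24 hours after dosing, using RT-PCR with 6-FAM primer extension, HpaI digestion and capillary electrophoresis; DMSO is baseline.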

In experiment [16] the target is X-box-binding protein 1 (Homo sapiens) (UniProt P17861). Description: ATG_Xbp1_CIS: Attagene CIS-FACTORIAL HepG2 Assay for human X-box Binding Protein 1 (XBP1) (AID 2282972). Particulars: HepG2 XBP1 cis-element reporter, Attagene multiplex; actives raise or lower the signal. In outline:
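HepG2, transient MRTU transfection (cis-promoter driven), 24 h compound exposure. Total RNA → oligo(dT) RT → PCR → 6-FAM labeling → HpaI cut → CE. Bidirectional fit vs DMSO.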

Experiment [17] in a line: ATG_M_19_TRANS: Attagene TRANS-FACTORIAL HepG2 Assay for M19 Transcription Factor (Internal Marker) (AID 2282974; active = hit-call score of the fitted dose curve at least 0.9, where 1 is the maximum). Particulars: HepG2 Attagene TRANS-FACTORIAL M19 internal marker reporter. In a few lines: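 Fluorescence of 6-FAM-labelled reporter cDNA fragments, separated by capillary electrophoresis, served as the readout. These derived from HepG2 cells carrying transfected GAL4-UAS reporter units after 24 h dosing, with DMSO as negative control.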

Experiment [18] addresses Nuclear receptor subfamily 1 group I member 3 (Homo sapiens) (UniProt Q14994). Put plainly: ATG_CAR_TRANS: Attagene TRANS-FACTORIAL HepG2 Assay for human Constitutive Androstane Receptor (CAR) (AID 2282969; active = hit-call score of the fitted dose curve at least 0.9, where 1 is the maximum;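 note: activators raise reporter mRNA above DMSO so AC50 marks induction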). Particulars: HepG2 Attagene TRANS-FACTORIAL CAR reporter. In a few lines: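 HepG2 cells transiently transfected with multiplexed GAL4-UAS reporter units expressing chimeric NR-Gal4 proteins; compound exposure 24 h. Reporter mRNA measured by RT-PCR, 6-FAM labelling, HpaI digestion and capillary electrophoresis; gain-of-signal fitted against DMSO baseline.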

Experiment [19] in a line: ATG_SREBP_CIS: Attagene CIS-FACTORIAL HepG2 Assay for human Sterol Regulatory Element Binding (SREBP) (AID 2282962). The conditions noted are these: HepG2 Attagene cis-factorial SREBP reporter, mRNA; actives raise or lower the signal. In a few lines:
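Transfected HepG2 (cis-regulated reporter library, endogenous TFs) → compound 24 h → total RNA → oligo(dT) RT → reporter-specific PCR → FAM primer extension, HpaI cut → CE fluorescence. Fit bidirectional vs DMSO.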

Steroid hormone receptor ERR1 (Homo sapiens), sequence (P11474 whole entry, looked up, the tested form may be a part): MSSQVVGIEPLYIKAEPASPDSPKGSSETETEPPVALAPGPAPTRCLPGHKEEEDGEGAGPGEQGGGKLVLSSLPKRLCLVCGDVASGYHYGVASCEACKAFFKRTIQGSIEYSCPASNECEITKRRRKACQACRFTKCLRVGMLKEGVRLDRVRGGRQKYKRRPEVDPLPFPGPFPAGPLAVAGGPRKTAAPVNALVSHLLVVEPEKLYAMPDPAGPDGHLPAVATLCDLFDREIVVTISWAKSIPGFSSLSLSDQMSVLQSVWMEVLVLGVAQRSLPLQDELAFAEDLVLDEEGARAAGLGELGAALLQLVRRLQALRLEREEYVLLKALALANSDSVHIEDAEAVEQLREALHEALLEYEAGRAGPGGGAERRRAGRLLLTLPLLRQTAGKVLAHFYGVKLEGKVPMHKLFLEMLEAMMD
Transcription factor Sp1 (Homo sapiens), sequence (P08047 whole entry, looked up): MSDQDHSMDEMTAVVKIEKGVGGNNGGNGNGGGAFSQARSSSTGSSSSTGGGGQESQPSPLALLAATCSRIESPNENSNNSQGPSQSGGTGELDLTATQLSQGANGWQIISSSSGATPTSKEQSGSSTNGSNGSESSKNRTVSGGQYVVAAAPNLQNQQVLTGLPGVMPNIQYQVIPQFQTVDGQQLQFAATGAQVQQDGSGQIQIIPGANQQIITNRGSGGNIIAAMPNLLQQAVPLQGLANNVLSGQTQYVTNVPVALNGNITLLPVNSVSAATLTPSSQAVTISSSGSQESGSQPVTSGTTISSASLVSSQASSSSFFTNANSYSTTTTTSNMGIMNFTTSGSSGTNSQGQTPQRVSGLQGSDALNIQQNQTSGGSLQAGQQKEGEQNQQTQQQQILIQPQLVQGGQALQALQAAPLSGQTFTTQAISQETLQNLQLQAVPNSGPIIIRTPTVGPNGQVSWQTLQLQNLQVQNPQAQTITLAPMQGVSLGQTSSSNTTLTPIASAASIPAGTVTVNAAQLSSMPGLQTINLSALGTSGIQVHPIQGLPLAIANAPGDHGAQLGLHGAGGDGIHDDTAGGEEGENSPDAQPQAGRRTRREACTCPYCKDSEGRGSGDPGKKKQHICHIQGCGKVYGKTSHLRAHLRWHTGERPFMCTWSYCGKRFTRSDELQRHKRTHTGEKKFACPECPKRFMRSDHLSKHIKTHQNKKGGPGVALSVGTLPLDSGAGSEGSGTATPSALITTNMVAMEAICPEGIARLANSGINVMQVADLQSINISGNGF
X-box-binding protein 1 (Homo sapiens), sequence (P17861 whole entry, looked up): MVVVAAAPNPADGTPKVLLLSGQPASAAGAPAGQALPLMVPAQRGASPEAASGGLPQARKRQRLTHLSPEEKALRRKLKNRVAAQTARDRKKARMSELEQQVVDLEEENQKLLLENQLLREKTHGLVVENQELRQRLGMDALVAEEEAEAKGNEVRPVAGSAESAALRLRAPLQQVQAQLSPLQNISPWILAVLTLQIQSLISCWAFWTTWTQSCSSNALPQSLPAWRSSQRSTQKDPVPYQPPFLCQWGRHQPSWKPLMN
Estrogen receptor (Homo sapiens), sequence (P03372 whole entry, looked up, the tested form may be a part): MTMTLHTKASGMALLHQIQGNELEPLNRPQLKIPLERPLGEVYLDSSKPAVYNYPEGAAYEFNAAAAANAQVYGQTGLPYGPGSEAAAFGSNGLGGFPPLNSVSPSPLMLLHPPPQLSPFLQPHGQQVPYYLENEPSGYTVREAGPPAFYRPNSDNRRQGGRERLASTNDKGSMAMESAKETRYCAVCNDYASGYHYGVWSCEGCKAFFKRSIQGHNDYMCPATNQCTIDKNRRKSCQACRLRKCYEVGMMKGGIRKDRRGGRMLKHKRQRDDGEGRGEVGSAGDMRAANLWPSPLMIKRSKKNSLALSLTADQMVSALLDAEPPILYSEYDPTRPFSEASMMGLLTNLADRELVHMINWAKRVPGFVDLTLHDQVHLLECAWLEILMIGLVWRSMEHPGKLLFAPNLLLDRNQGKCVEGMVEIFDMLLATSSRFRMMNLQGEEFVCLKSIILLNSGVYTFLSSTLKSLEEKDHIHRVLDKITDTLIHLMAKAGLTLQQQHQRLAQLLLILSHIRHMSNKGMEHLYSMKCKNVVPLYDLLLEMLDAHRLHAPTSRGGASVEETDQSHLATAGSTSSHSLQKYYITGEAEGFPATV
Nuclear receptor subfamily 1 group I member 3 (Homo sapiens), sequence (Q14994 whole entry, looked up, the tested form may be a part): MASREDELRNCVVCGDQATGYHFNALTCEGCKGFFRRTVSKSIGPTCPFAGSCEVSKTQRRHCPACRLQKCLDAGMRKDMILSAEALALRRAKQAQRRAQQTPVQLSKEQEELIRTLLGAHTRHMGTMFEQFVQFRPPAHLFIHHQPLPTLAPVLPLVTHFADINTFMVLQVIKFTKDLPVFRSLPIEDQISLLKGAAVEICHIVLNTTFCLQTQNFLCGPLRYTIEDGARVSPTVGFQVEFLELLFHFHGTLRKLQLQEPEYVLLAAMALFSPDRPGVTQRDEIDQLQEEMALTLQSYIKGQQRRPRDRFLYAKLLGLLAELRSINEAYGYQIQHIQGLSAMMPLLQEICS
Paired box protein Pax-6 (Homo sapiens), sequence (P26367 whole entry, looked up): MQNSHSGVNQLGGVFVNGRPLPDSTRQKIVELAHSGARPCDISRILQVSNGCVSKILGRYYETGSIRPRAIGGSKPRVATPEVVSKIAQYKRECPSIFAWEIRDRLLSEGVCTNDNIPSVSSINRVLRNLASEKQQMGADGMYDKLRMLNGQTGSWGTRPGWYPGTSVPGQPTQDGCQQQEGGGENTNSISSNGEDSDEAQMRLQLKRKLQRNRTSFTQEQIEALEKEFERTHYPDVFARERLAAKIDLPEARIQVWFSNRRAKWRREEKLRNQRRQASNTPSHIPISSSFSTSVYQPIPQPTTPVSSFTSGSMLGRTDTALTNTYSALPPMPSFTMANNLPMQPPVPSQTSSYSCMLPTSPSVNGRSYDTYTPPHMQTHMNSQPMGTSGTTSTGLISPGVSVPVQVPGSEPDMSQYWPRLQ
Signal transducer and activator of transcription 3 (Homo sapiens), sequence (P40763 whole entry, looked up): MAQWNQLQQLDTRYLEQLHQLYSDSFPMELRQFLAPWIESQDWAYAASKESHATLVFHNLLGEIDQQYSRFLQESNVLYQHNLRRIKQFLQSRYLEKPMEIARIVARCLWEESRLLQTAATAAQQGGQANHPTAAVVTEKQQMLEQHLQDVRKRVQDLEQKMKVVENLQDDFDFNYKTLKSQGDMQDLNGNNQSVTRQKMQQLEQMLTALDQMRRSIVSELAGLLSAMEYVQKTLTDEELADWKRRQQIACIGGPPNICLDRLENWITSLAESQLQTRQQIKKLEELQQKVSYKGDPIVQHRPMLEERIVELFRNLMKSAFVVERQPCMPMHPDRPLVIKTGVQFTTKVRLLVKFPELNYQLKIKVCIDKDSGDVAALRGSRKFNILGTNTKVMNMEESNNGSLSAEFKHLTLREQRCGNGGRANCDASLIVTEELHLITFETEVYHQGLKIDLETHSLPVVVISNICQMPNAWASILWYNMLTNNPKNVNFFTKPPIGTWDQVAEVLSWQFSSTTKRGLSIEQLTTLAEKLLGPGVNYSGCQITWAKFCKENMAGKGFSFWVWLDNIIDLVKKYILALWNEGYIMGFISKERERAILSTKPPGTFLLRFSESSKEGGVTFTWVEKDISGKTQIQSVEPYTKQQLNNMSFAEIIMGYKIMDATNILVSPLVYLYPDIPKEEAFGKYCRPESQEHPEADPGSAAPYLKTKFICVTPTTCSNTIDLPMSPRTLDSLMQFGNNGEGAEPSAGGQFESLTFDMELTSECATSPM

With `COc1nc(NC(C)C)nc(NC(C)C)n1`, the result in [1], in experiment [2], in experiment [3], in [4], in [5] and in experiment [6] was inactive. For the same compound, the result in experiment [7], in experiment [8], in [9], in experiment [10], in experiment [11] and in experiment [12] was inactive. For the same compound, the compound was classed as inactive in [13], in experiment [14], in [15], in [16] and in [17]. Besides, the AC50 (usually the concentration at which the activity in the assay is half-maximal) was 18.6 µM (active) in [3] and 30.5 µM (active) in experiment [5].
As to `CNC(=S)S`, the outcome in [1], in experiment [2], in experiment [3], in experiment [6], in experiment [7] and in experiment [8] was inactive. For the same compound, the result in [9], in experiment [10], in experiment [11], in experiment [12], in [13] and in experiment [18] was inactive. Further, the compound was called inactive in experiment [16]. The AC50 was 80 µM (active) in [3] and 168 µM (active) in [10].
Regarding `CS/C(C)=N/OC(=O)N(C)SN(C)C(=O)O/N=C(\C)SC`, the result in experiment [1], in experiment [2], in [3], in experiment [4], in [5] and in experiment [6] was inactive. Also, the result in experiment [7], in experiment [19], in experiment [8], in experiment [9], in experiment [10] and in experiment [11] was inactive. Moreover, the call in experiment [12], in experiment [18], in [14], in experiment [16] and in experiment [17] was inactive.
For `COc1ccc(C(c2ccc(OC)cc2)C(Cl)(Cl)Cl)cc1`, the outcome in experiment [1], in [2], in experiment [3], in experiment [4], in [5] and in [6] was inactive. For the same compound, the result in [7], in experiment [8], in [9], in experiment [10], in experiment [11] and in experiment [12] was inactive. The call in experiment [13], in [18], in experiment [14], in experiment [15], in [16] and in experiment [17] was inactive. The AC50 in experiment [3] is 4.17 µM (active) [middle of 4 runs]; in experiment [7], 24.4 µM (active) and 38.1 µM (active); in [13], 4.94 µM (active) and 16.3 µM (active) and 11.9 µM (active); in experiment [14] it was 1.53 µM (active) [middle of 4 runs]; in experiment [16], 28.3 µM (active).
Take `COC(=O)C=C(C)OP(=O)(OC)OC`: the outcome in experiment [1], in experiment [2], in [3], in [4], in experiment [5] and in [6] was inactive. The compound was called inactive in experiment [7], in [8], in experiment [9], in [10], in experiment [11] and in [12]. Besides, the compound was classed as inactive in [13], in [18], in experiment [14], in [15], in experiment [16] and in experiment [17].
As to `COC(=O)N(OC)c1ccccc1COc1ccn(-c2ccc(Cl)cc2)n1`, the AC50 in [1] is 1.67 µM (active); in [3], 1.28 µM (active); in experiment [4] it was 0.343 µM (active); in experiment [5], 2.2 µM (active); in [13], 1.35 µM (active). The call in experiment [2], in [6], in [7], in experiment [8], in [9] and in [10] was inactive. For the same compound, the result in experiment [11], in experiment [12], in experiment [18], in [14], in experiment [15] and in experiment [16] was inactive.
